This is a sample that favours compounds with a hit; in the whole collection about 11% have one here.
Pf growth 48h – inhibits P. falciparum growth in the first generation, 48 h | Potency, µM (highest dose often 28.7 µM), hits mostly inhibitors | 5.9% of 310,000 active | P. falciparum luciferase growth in erythrocytes, 48 h
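A one-generation exposure of luciferase-tagged malaria parasites in RPMI 1640/Albumax erythrocyte culture, 37 C and 5% CO2. Inhibition is inferred from decreased luminescence after adding detection reagent.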
Pf growth 96h – P. falciparum growth inhibition at 96 hour, primary screen for plastid delayed-death inhibitors; P. falciparum luciferase reporter growth, 96 h; 6.9% of 320,000 active; Potency, µM (highest dose often 28.7 µM), usual class: inhibitors
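Delayed-death screen, second-generation endpoint: infected erythrocytes, 2% hematocrit, 0.05% parasitemia final; 96 hours at 37 C, 5% CO2; luciferase detection reagent; luminescence decrease equals reduced growth.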
AMA1-RON2 inh – inhibitors of Plasmodium falciparum AMA1-RON2 interaction | AlphaScreen AMA1-biotinylated RON2 peptide binding | 0.2% of 360,000 active | AID 720542 | Potency, µM (doses to about 58.2 µM), most hits filed as inhibitors; also: nearly all actives have a fitted effect of over 45% in size
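AMA1 (3D7) with his tag at 25 nM final met compounds first, then biotinylated RON2 peptide at 25 nM; detection used donor plus acceptor beads, 10 µg/mL apiece, read by AlphaScreen after 30 min at room temperature.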
HCV inhibitor – blocks hepatitis C virus; Potency, µM (doses to about 41.8 µM), usual class: inhibitors; 3.4% of 340,000 active; Huh7.5.1 HCVcc-Cre infection, luciferase reporter, 44 h; AID 651820
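Whole-lifecycle infectious HCVcc-Cre system; cells 1,000/well, compound then virus (~0.5 moi) added 4 h after plating, 44 h culture. Luciferase read 15 sec following 15 min substrate incubation, room temp.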
A number is an active result; 0 = inactive; ? = inconclusive; - = no result given; [ ] = dose if it differs, or a comment. Calls follow the shape of the dose curve; as a rule, active = well fitted curve in the direction sought with a large enough effect; inconclusive = small, poorly fitted or top-dose-only effect, or another doubt; inactive = no such curve, though single readings can be large; an effect the other way counts as inactive or inconclusive.

SMILES	Pf growth 48h	Pf growth 96h	AMA1-RON2 inh	HCV inhibitor
COc1ccc(CN(CCC#N)CCC2(c3ccccc3)CC(C)N(C)CC2C)cc1OC (stereo unspecified)	?	?	0	0
Cc1ccccc1N1CC(C(=O)Nc2nnc(SCc3ccccn3)s2)CC1=O (stereo unspecified)	13µM	7.4µM	0	0
NS(=O)(=O)c1cccc(NC(=O)c2cncc(Br)c2)c1	0	0	0	0
CCCOc1ccc(-c2nc(C#N)c(N3CCC(C(N)=O)CC3)o2)cc1	0	10.4µM	0	?
Cc1ccc(NS(=O)(=O)c2ccc(C(=O)NC3CCN(Cc4ccccc4)CC3)cc2)cc1	-	-	0	?
Cc1ccc(-n2c(-c3ccncc3)n[nH]c2=S)c(C)c1	?	0[5.75 µM]	0	0
O=C(N/N=C/c1ccc(-c2cccc(C(F)(F)F)c2)o1)c1cccc(F)c1	12µM	?	0	?
Cc1nn(CCC(N)=O)c2nc(-c3cccs3)cc(C(F)(F)F)c12	0	?	0	10µM
CCOC(=O)C1=C(C)Nc2nc(SCC)nn2C1c1ccc(OC)cc1 (stereo unspecified)	0	13µM	0	0
CCOc1ccc2nc(NC(=O)C3CCN(S(=O)(=O)c4cnc[nH]4)CC3)sc2c1	-	?	0	0
C=CCNS(=O)(=O)c1ccc(OCC(=O)OC)cc1	0	0	0	0
CC(=O)OCC1O[C@@H](O[C@@H]2C[C@H]3C(C)(C)[C@H](OC(C)=O)CC[C@]3(C)[C@H]3CC[C@]45C[C@]4(CC[C@H]5[C@@H](C)C[C@@H](O)[C@H](O)C(C)(C)O)[C@@]32C)[C@H](O)[C@@H](O)[C@@H]1O (stereo partly specified)	11.7µM	5.86µM	-	0[8.37 µM]
CN(c1ccccc1)S(=O)(=O)c1cccc(NC(=O)CSc2ncc(C(F)(F)F)cc2Cl)c1	0	0	0[11.6 µM]	?
CCN(CC)C(=O)NCc1c(C)cc(C)cc1C	0	0	0	0
COc1ccccc1NC(=O)C1=C(C)Nc2nc(CCCO)nn2C1c1cccnc1 (stereo unspecified)	0	5.2µM	0	0
COCCCNC(=O)C1CCN(c2nc(C)cc(C)n2)CC1	0	5.2µM	0	0
Cc1ccc2nc(NC(=O)C3CCN(S(=O)(=O)c4cccnc4)CC3)sc2c1	-	0	0	?
CN(c1ncc(C(F)(F)F)cc1Cl)n1cc(C(N)=O)c2ccccc2c1=O	-	0	0	0
O=C(Oc1c(CN2CCOCC2)cc(Cl)c2cccnc12)c1ccccc1Cl	?	1.3µM	0	?
COc1ccccc1-c1nnc(NC(=O)c2ccc(S(=O)(=O)N(C)Cc3ccccc3)cc2)o1	0	10µM	0	?
O=C(O)c1ccc(Nc2nc3ccc(Cl)cc3[nH]2)cc1	0	0	0	2.8µM
CCOC(=O)C1CCN(C(=O)COc2ccc(N(C)S(=O)(=O)c3cccs3)cc2)CC1	0	0	0	0
CC(C)CCn1cnc2c(cnn2-c2ccc(F)cc2)c1=O	0	-	0	10µM
CCN(CC)S(=O)(=O)c1cc(NC(=O)CCNC(=O)c2ccco2)ccc1C	9.3µM	6.6µM	0	0
O=C(O)c1cccc(-c2nc3ccccc3[nH]2)c1	0	2.33µM	0	0
SMILES	Pf growth 48h	Pf growth 96h	AMA1-RON2 inh	HCV inhibitor
Cc1cc(Cl)ccc1OCC(=O)NNC(=O)c1cnccn1	?	8.3µM	0	0
CCOc1cc(CNc2ccc3c(c2)OCCO3)cc(Br)c1OC	-	?	?	0.794µM
COc1ccccc1C1c2[nH]c3ccccc3c2C[C@H]2C(=O)N(C3CCN(Cc4ccccc4)CC3)CC(=O)N12 (stereo partly specified)	1.85µM	1.47µM	0	?
Nc1nc(Cl)cc(N2CCC(c3cc(-c4ccc(Cl)cc4Cl)n[nH]3)CC2)n1	?	?	0	22.4µM
COC(=O)CCC(=O)Nc1ccc(S(=O)(=O)N2CCc3ccccc32)cc1	0	0	0	0
C[C@H]1CN=C(N(C)C)N1CC1CCC(C(C)(C)C)CC1 (stereo partly specified)	7.4µM	?	0	?
Cc1cc(=O)oc2cc(OCC(=O)N3CCN(C(=O)C4COc5ccccc5O4)CC3)ccc12 (stereo unspecified)	?	13.1µM	0	17.8µM
COc1ccc(NS(=O)(=O)c2ccc(N3CCOCC3)c(NC(=O)c3ccc(OC)cc3)c2)cc1	0	11.7µM	0	?
CCOC(=O)n1c(=O)oc2cc(S(=O)(=O)N3CCCCC3)ccc21	?	0.0029µM	0	0
O=C(Oc1cccc(NC(=O)c2ccco2)c1)c1ccc(Br)c(S(=O)(=O)N2CCCCC2)c1	0	-	0	0
COc1cc(S(N)(=O)=O)c(OC)cc1N	0	0	0	0
CC(C)N(Cc1cn[nH]c1-c1ccc(-c2ccccc2)cc1)Cc1nccn1C	?	0	0	0
CN=C1SC(CC(=O)Nc2cc(Cl)ccc2Cl)C(=O)N1C (stereo unspecified)	-	0	0	0
COC(=O)c1ccccc1NC(=O)C1CC(=O)N(c2ccc(C)c(C)c2)C1 (stereo unspecified)	-	4.1µM	0	0
CC(C)n1ncc2c(C(=O)NCCc3ccc(S(N)(=O)=O)cc3)cc(C3CC3)nc21	0	?	0	0
CCn1c(=O)c(C(=O)CN2c3ccccc3CC2C)c(N)n(Cc2ccccc2)c1=O (stereo unspecified)	?	?	0[2.32 µM]	?
CCOC(=O)c1c(N2C(=O)Nc3ccccc3N2O)sc2c1CCCC2	0	?	0	0
CCOC(=O)N(C)C[C@H]1OCc2cnnn2CCCC(=O)N([C@H](C)CO)C[C@H]1C	-	-	0	-
Cc1ccc([N+](=O)[O-])cc1NC(=O)c1ccccc1	0	2.1µM	0	0
Cc1ccc(NC(=O)CCC(=O)N/N=C/c2ccccc2O)cc1	0	0	0	0
COc1ccc(C2c3[nH]c4ccccc4c3C[C@H]3C(=O)N(C4CCN(Cc5ccccc5)CC4)CC(=O)N23)cc1OC (stereo partly specified)	1.47µM	1.47µM	0	?
O=C(c1[nH]c(C(F)(F)F)nc1-c1ccccc1)N1CCN(c2cccc(C(F)(F)F)n2)CC1	-	-	0	-
C=Cc1ccc(Cn2c(C)c(C(=O)NCc3ccc(Cl)c(Cl)c3)sc2=O)cc1	-	-	0	-
O=C(COC(=O)Cc1n[nH]c(=O)c2ccccc12)Nc1ccc(Cl)cn1	0	0	0	0
O=C(Nc1ccc(C2CC2(Cl)Cl)cc1)c1ccccc1Br (stereo unspecified)	0	0.93µM	0	0
SMILES	Pf growth 48h	Pf growth 96h	AMA1-RON2 inh	HCV inhibitor
COC(=O)c1c(C(=O)OC)c(-c2ccc(Br)cc2)n2c1CS(=O)C2 (stereo unspecified)	0	0	0	0
Cc1nc2c(-c3ccc(F)cc3)cnn2c(N)c1-c1ccccc1	0[0.00184 µM]	0	0	14µM
O=C(NCCc1ccccc1)C(NS(=O)(=O)c1cccc2nsnc12)c1ccccc1 (stereo unspecified)	?	?	0	0
COc1ccc(/C=C/C(=O)OCC(=O)Nc2ccc(N3CCOCC3)cc2)cc1OC	0	0	0	0
CCN(CC)c1ccc(/C=N/n2c(C)cc(C)cc2=O)cc1	7.4µM	0	0	0
CC(C)[C@@H]1Cc2[nH]c(=O)[nH]c(=O)c2[C@H](C)O1	-	-	0	-
Cc1ccc(S(=O)(=O)NC2(C(F)(F)F)NC(=O)N(c3ccc(F)cc3)C2=O)cc1 (stereo unspecified)	0	0	0	0
